NPC1 prom act: activators of NPC1 promoter; Potency, µM (top dose mostly 9.22 µM), for the others: top-dose activation, actives largely listed as activators; AID 485313; Huh7 NPC1 promoter luciferase reporter, 24 h; hit rate 2.4% among 320,000; further: % of control where 0% means no effect; nearly all actives have a fitted effect of over 60% in size
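Huh7 reporter cells (NPC1 promoter driving luciferase) are dosed with compound for 24 h at 37 °C, 5% CO2; luciferase detection reagent is then added and luminescence measured after 10 min at ambient temperature.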
ELG1 genotox: induces genotoxicity in HEK293T cells with luciferase-tagged ELG1; HEK293T ELG1-luciferase reporter, luminescence, 16 h; Potency, µM (titrated, usually from 46 µM), inactives show top-dose activity change, positive = activation, hits mostly activators; hit rate 1.3% among 330,000; AID 504466; further: % of control where 0% means no effect; nearly all actives have a fitted effect of over 60% in size
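DMSO vehicle served as control against compound-treated ELG1-luciferase HEK293T cells; exposure lasted 16 hr at 37 °C and 5% CO2, followed by ONE-Glo luminescence detection after 30 min.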
p53 reactivation: re-activators of mutant p53. H1299 p53-A138V BP100-luciferase reporter, luminescence, 24 h. Potency, µM (series often up to 92.2 µM), for the others: top-dose activity change, positive = activation, most hits filed as activators. hit rate 0.063% among 320,000. AID 504706; further: % of control where 0% means no effect; nearly all actives have a fitted effect of over 45% in size
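p53-null H1299 cells stably carrying temperature-sensitive p53-A138V and a BP100-luciferase reporter were pinned with compounds (4-point, 1:5 series) and held 24 hrs at 37 deg C. Luminescence was read 10 min after detection reagent.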
SMN2 splice up: increases expression of the SMN2 splice variant | HEK293 SMN2-luciferase splicing reporter, luminescence, 30-36 h | Potency, µM (titrated, usually from 46.1 µM), without a hit: at the top dose activity change, positive = activation, hits mostly activators | hit rate 2.8% among 210,000 | AID 1458; further: % of control where 0% means no effect; nearly all actives have a fitted effect of over 55% in size
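qHTS luciferase splicing reporter: luminescence rises when SMN2 exon 7 is included in transfected HEK293 cells. Compound exposure lasted 30-36 h at 37C, with 4.5 mM final sodium butyrate as control, followed by a ONE-Glo read.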
FLuc modulator: counter-screen for miR-21 project: firefly luciferase inhibitors or activators; P08659; purified FLuc, Km substrates, luminescence inhibition; hit rate 6.9% among 360,000; Potency, µM (top dose mostly 57.5 µM), inactives show top-dose activity change, negative = inhibition, usual class: inhibitors; AID 588342;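 further: plate controls were vehicle for no effect and reference inhibitor for full effect; nearly all actives have a fitted effect of over 55% in size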
Target sequence (P08659 whole entry, looked up): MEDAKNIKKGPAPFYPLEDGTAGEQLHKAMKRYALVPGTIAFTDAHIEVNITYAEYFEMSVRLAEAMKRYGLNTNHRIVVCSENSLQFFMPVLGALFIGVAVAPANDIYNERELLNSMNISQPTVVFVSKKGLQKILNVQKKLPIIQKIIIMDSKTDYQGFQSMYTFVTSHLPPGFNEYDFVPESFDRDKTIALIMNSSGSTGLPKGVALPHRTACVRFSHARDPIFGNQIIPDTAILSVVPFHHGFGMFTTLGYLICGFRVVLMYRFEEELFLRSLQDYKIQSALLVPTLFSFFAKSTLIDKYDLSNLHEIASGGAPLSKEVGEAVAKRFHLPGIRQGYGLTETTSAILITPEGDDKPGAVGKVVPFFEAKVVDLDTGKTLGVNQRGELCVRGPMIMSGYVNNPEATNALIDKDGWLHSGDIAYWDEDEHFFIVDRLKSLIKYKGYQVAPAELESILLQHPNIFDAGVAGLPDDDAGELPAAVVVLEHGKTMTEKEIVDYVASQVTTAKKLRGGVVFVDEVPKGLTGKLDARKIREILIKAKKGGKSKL
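Purified P. pyralis luciferase, 10 nM final, with Km-level 10 uM D-luciferin and 10 uM ATP in 50 mM Tris acetate pH 7.5, 10 mM Mg acetate, 0.01% Tween-20, 0.05% BSA; 6-point qHTS titration about 60 µM downward; luminescence read.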
Rab9 prom act: activators of Rab9 promoter; Huh7 Rab9 promoter-luciferase reporter, luminescence, 24 h; hit rate 2.8% among 320,000; Potency, µM (highest dose often 9.22 µM), for inactives: at the highest dose activation, negative = inhibition, most hits filed as activators; further: % of control where 0% means no effect; nearly all actives have a fitted effect of over 60% in size
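Rab9 promoter-driven luciferase in stably transfected Huh7 cells; 1500 cells/well rested 2 h, exposed to compound in DMSO for 24 h at 37 °C, 5% CO2. Luminescence read 10 min after adding luciferase reagent at ambient temperature.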
Numbers without * were called inactive; ? = inconclusive; . = not tested or not shown; [ ] = remark or other dose. In the library only some 7.3% were active in any assay of this set; here they are far more common. The call rests on the fitted dose curve; in most records, active means well fitted curve in the direction sought with a large enough effect; inconclusive means small, poorly fitted or top-dose-only effect, or another doubt; inactive means no such curve, though single readings can be large; an effect the other way counts as inactive or inconclusive. Potency means the concentration at half of the fitted maximal effect.

SMILES | NPC1 prom act | ELG1 genotox | p53 reactivation | SMN2 splice up | FLuc modulator | Rab9 prom act
COc1cccc2cc(-c3csc(NC(=O)CCC(=O)NCCCN4CCC(C)CC4)n3)c(=O)oc12 | 1.41µM* | ? | 18.0% | . | 9.53µM* | 0.708µM*
COC(=O)Nc1ccc(OCc2ccccc2)cc1 | ? | ? | 27.2% | 12.6µM* | -0.5%[2.3 µM] | 2.82µM*
Cc1ccc(SCc2nc(-c3ccccn3)no2)cc1 | ? | ? | ? | ? | 4.1%[2.3 µM] | ?
COc1ccc(NC(=O)c2ccccc2SC)cc1OC | -0.1% | 0.5% | -2.3% | -14.5% | -13.3% | 1.3%
Cc1cc(C)cc(-n2c(C)cc(C(=O)CSc3nnnn3C)c2C)c1 | 9.1% | 14.8% | 3.5% | -17.4% | -3.9% | -2.8%
O=C(NCCc1ccc(C(F)(F)F)cc1)c1ccc(Cl)nc1 | -0.7% | -7.7% | -2.9% | . | 7.6% | 5.7%
c1ccc(Nc2cccc(Nc3ccccc3)c2)cc1 | 23.9% | ? | 25.2% | 22.3% | 15.1µM* | 23.4%
CCN(CC)c1ccc(CN(C(=O)Cc2coc3ccc(C)cc23)C2CCS(=O)(=O)C2)cc1 (stereo not drawn) | . | . | . | -13.5% | 6.0% | .
Oc1[nH]c(N=C2N=c3ccccc3=N2)c2ccccc12 | 3.16µM* | 6.51µM* | ? | . | 1.35µM* | ?
O=C(CCC1CCCN(C(=O)c2ccc3c(c2)OCCO3)C1)NCc1ccccc1F (stereo not drawn) | 26.1% | ? | 16.6% | . | 16.9µM* | 2.82µM*
CC(C)C(=O)OCC(=O)NCc1ccccc1Cl | ? | 4.2% | 3.3% | 2.2% | 16.9µM* | -1.8%
CN(/N=C/c1ccncc1)c1cnc2ccccc2n1 | ? | 1.7% | 17.4% | 11.2µM* | 4.78µM* | 3.98µM*
CC1=NC(=O)C(N=Nc2ccccc2)N1c1ccccc1 (stereo not drawn) | 11.9% | ? | ? | 15.8µM* | ? | 3.55µM*
COc1cccc(N2CCN(C(=O)Cn3cnc4onc(-c5ccc(F)cc5)c4c3=O)CC2)c1 | . | . | . | . | -10.7% | .
COc1cccc(/C=N/Nc2c(Cl)cncc2Cl)c1O | ? | 10.7% | 13.1% | . | 9.53µM* | 27.6%
COc1ccc(OC)c(/C=N/NC(=O)c2ccncc2)c1 | -2.1% | -0.7% | 7.1% | . | -9.6% | 1.5%
COc1ccc(OC)c(N=Cc2c(O)c3ccccc3oc2=O)c1 | -4.5% | 1.1% | . | . | -10.1% | -2.4%
COc1ccccc1NC(=O)COc1ccc2c(c1)OCO2 | ? | ? | 17.7% | . | 15.1µM* | -38.6%
O=C1CCCC(C(C(=O)OCc2ccccc2)C(=O)OCc2ccccc2)C1 (stereo not drawn) | . | . | . | -3.3% | . | .
Cc1ccc(C)c(N=Cc2c(O)c3ccccc3oc2=O)c1 | -1.7% | 0.6% | 5.8% | . | 3.01µM* | -1.0%
O=C(O)c1ccccc1Nc1ccc(OC(F)F)cc1 | 12.1% | 7.6% | 8.0% | 15.7% | 21.3µM* | 16.8%
CCOC(=O)c1cccc(NC(=O)c2ccc(-n3cnnn3)cc2)c1 | . | -3.9% | -0.5% | . | . | .
Cc1ccccc1N=Nc1c(C)[nH]n(-c2ccccc2)c1=O | 2.1% | -0.7% | 2.5% | . | ? | 0.3%
COCCNS(=O)(=O)c1cc(C(=O)O)ccc1OC | 1.0% | -0.2% | -5.3% | . | 0.5% | 0.2%
CCCOc1ccc(-c2cc(C(=O)NCC3CCCO3)c3ccccc3n2)cc1 (stereo not drawn) | 11.7% | -10.3% | 4.2% | 8.5% | 3.01µM* | 20.4%
O=C(NC(=S)Nc1ccc2oc(-c3cccnc3)nc2c1)c1cccc(Cl)c1 | 0.1% | 2.5% | 0.1% | -19.7% | 3.4% | -6.0%
c1ccc(-c2cc3ccccc3[nH]2)cc1 | ? | ? | 13.5% | . | 19µM* | ?
Clc1ccc(-c2nc3sccn3c2/C=N/OCc2ccc(Cl)c(Cl)c2)cc1 | . | . | . | -28.4% | . | .
O=C(NCc1ccc2c(c1)OCO2)c1c(-c2ccccc2)sc2ccccc12 | . | 15.8% | 18.3% | . | . | .
O=C1C[C@H]2C(=O)[C@@H]1[C@@H](C(=O)O)[C@H]2C(=O)O | . | . | . | -7.5%[9.22 µM] | . | .

Compound activity from PubChem BioAssay.
